Tau fluor counter = counter-screen for tau fibril formation inhibitors. tau K18 P301L Alexa594 fluorescence, heparin fibrillization. Potency, µM (doses to about 57.7 µM), inactives show at the highest dose activity change, negative = decrease. actives 0.93% (n = 280,000); note: % is set by controls: 0 for no effect and ±100 for the full control effect; nearly all actives have a fitted effect of over 55% in size
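Human K18 P301L tau (15 uM unlabeled plus 0.24 uM Alexa 594-labeled, final) in 100 mM sodium acetate pH 7 was mixed with compound and 20 uM heparin and incubated 6 hr at 37 C.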
Tau FP inhib = inhibitors of human tau fibril formation; AID 1468; K18 P301L tau heparin fibrillization, Alexa594 FP, 6 h; P10636; Potency, µM (doses to about 57.7 µM), for inactives: top-dose activity, negative = inhibition, most hits filed as inhibitors; actives 0.39% (n = 280,000); note: % is set by controls: 0 for no effect and ±100 for the full control effect; nearly all actives have a fitted effect of over 55% in size
Target sequence (P10636 561-689 P618L limits assumed): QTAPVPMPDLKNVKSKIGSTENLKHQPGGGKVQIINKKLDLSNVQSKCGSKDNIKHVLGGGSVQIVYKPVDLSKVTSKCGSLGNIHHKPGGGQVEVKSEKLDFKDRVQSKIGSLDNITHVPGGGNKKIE
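Steps: dispense K18 P301L tau (15 uM plus 0.24 uM Alexa 594 tracer, final) in pH 7 sodium acetate; add compound; add heparin (20 uM final); incubate 6 hr, 37 C; add ThT (30 uM final); after 1 hr ambient, read FP.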
HTT ATP protect = Huntington cell model cytoprotection by ATP luminescence; PC12 HTT-Q103 induced, cytoprotection, ATP luminescence, 40 h; Potency, µM (highest dose often 56.4 µM), without a hit: cytoprotection (ATP increase), most hits filed as activators; actives 0.14% (n = 230,000); note: % of control where 0% means no effect; nearly all actives have a fitted effect of over 45% in size
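Compounds were screened for protection of PC12 cells against cell death after tebufenozide induction (100 nM final) of mutant Huntingtin exon 1 (Q103) fused to GFP.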
Tau fibril ThT = inhibitors of human tau fibril formation, thioflavin T binding | P10636 | Potency, µM (highest dose often 57.4 µM), without a hit: at the top dose activity, negative = inhibition, hits mostly inhibitors | actives 2.1% (n = 270,000) | recombinant tau K18 P301L, heparin-induced fibrillization, ThT fluorescence; note: % is set by controls: 0 for no effect and ±100 for the full control effect; nearly all actives have a fitted effect of over 55% in size
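ThT emission at 510 nm, taken 1 hr after adding 30 uM dye, quantifies aggregates formed when 20 uM heparin acts on human tau K18 P301L for 6 hr at 37 C.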
HttQ103 aggreg = inhibitors of mutant huntingtin aggregate formation in PC12 cells | PC12 HttQ103-GFP aggregates, Acumen cytometry, 40 h | Potency, µM (highest dose often 46.1 µM), inactives show at the top dose activity change, negative = inhibition, usual class: inhibitors | actives 1.1% (n = 220,000) | AID 1688; note: % is set by controls: 0 for no effect and ±100 for the full control effect; nearly all actives have a fitted effect of over 60% in size
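Huntingtin Q103 exon 1–GFP aggregates in induced PC12 cells (100 nM tebufenozide) were quantified by cytometry from lysates, with compounds dosed in titration.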
* = called active by the depositor; u = inconclusive; x = no result shown; [ ] = another dose, or the depositor's remark. Most compounds without a hit are left out; they make up all but 3.7% or so of the library. Calls come from the whole dose curve; as a rule, active = well fitted curve in the direction sought with a large enough effect; inconclusive = small, poorly fitted or top-dose-only effect, or another doubt; inactive = no such curve, though single readings can be large; an effect the other way counts as inactive or inconclusive. Potency is the fitted concentration of half-maximal effect.

SMILES	Tau fluor counter	Tau FP inhib	HTT ATP protect	Tau fibril ThT	HttQ103 aggreg
COc1ccc(C(=O)/C(=C/O)N=Nc2ccc(F)cc2)cc1	-29.2%	-9.1%	-28.2%[10 µM]	28.2µM*	u
COc1ccc2nc(/N=C/c3c(C)[nH]n(-c4ccc(C)cc4)c3=O)sc2c1	u	-19.3%	-13.4%[10 µM]	17.8µM*	-6.4%
CN(C)c1ccc(NC(=O)CCSc2nc(-c3ccco3)cc(C(F)(F)F)n2)cc1	u	1.3%	x	u	x
N#CC1=C(S)N(c2ccc(F)cc2)C2(CCCCC2)NC1=O	-17.7%	28.2µM*	-42.4%	31.6µM*	10.7%
OCCNc1ncnc2c1ncn2[C@@H]1O[C@@H](CO)[C@H](O)[C@@H]1O	x	x	-8.1%[10 µM]	x	x
COc1ccc2cc3c(N)c(C(=O)N4CCCC4)sc3nc2c1	u	5.4%	-3.5%	11.2µM*	-6.0%
Cc1cc(C=C2C(=O)c3ccccc3C2=O)c(C)n1-c1ccc(C(=O)O)cc1	0.1%	-2.3%	25.2%[10 µM]	14.1µM*	9.9%[9.22 µM]
CCC(=O)Nc1nc(C)c(-c2csc(Nc3cccc(C(=O)O)c3)n2)s1	-20.9%	5.7%	-8.3%[10 µM]	3.98µM*	-2.7%[9.22 µM]
OCC1(CO)COC(C(Cl)(Cl)Cl)OC1	x	x	9.1%	x	7.0%
Cc1nn(-c2ccccc2)c2[nH]c(=O)c(CNc3ccc(N4CCOCC4)cc3)cc12	u	u	-43.8%[10 µM]	17.8µM*	u
CN(C)CCOC(=O)c1ccc(N)cc1	x	x	7.7%[10 µM]	x	x
CCOc1ccccc1NC(=O)CN1C(=O)CC(c2ccco2)Sc2ccccc21 (stereo not given)	-15.2%	5.3%	x	-19.5%	x
COc1cc(/C=C2\SC(=S)N(NS(=O)(=O)c3ccc(C)cc3)C2=O)ccc1O	-15.9%	6.5%	2.7%[10 µM]	10µM*	-11.3%[9.22 µM]
O=C1/C(=C/c2cccs2)COc2ccccc21	-3.6%	9.0%	23.5%[10 µM]	u	-8.5%
COC(=O)C1=C(O)/C(=C\c2ccc(CNS(=O)(=O)c3ccccc3)o2)N=C1C	u	u	23.0%[10 µM]	14.1µM*	-5.2%
CC(=O)c1cccc(NC(=O)c2nc(-c3ccccc3)n(-c3ccccc3C)n2)c1	-8.7%	4.6%	x	2.3%	x
COc1ccc(NCc2c(O)ccc3ccccc23)cc1	x	x	-4.7%[10 µM]	x	x
Cc1cc(NC(=O)NCc2ccc3c(c2)CCN3C(=O)c2ccccc2)ccc1Br	u	u	x	-6.2%	x
COc1ccc(-c2nc(C)ncc2N=Nc2ccccc2)cc1	u	14.6%	-37.0%	u	-23.4%
O=c1cc(-c2ccccc2Cl)oc2c(NS(=O)(=O)c3cc(Cl)cc(Cl)c3O)ccc(O)c12	u	31.6µM*	-357.7%[40.3 µM]	22.4µM*	u
CC1(C)COCN1COC1CCCCC1	x	x	-12.4%[10 µM]	x	x
CCN(CC)c1nc2ccccc2c(N)c1-c1ccccc1	-3.0%	3.8%	-4.6%	-1.2%	11.2µM*
O=C1c2ccccc2-c2ccc(N=[N+]([O-])c3ccc4c(c3)C(=O)c3ccccc3-4)cc21	x	x	7.4%[10 µM]	x	x
CC1Cc2cc(S(=O)(=O)NCc3ccc(N(C)C)cc3)ccc2N1C(=O)C1CCC1 (stereo not given)	-20.0%	4.9%	x	-12.0%	x
O=C(Nc1cccc(Cl)c1)Nc1cc(S(=O)(=O)N2CCCCC2)ccc1Cl	u	11.2µM*	-7.6%[10 µM]	15.0%	u
O=c1c2ccccc2sn1-c1cc(S(=O)(=O)N2CCOCC2)ccc1N1CCCC1	-26.5%	31.6µM*	-122.8%	25.1µM*	2.9%
N=c1ccn2c(n1)O[C@H]1[C@@H](O)[C@@H](CO)O[C@H]12	-6.2%	1.7%	x	-5.3%	x
COc1ccc(Cl)cc1NC(=O)CN1C(=O)C(C)(C)c2cc(S(=O)(=O)N3CCCCC3)ccc21	-16.0%	-12.8%	x	u	x
Cc1nc(N)sc1N=Nc1ccc(F)cc1	u	10.6%	-17.2%	8.91µM*	-3.5%[9.22 µM]

Assay outcomes as filed in PubChem.
